We go through five sequences from publication PMC8384837, “Expanding the binding specificity for RNA recognition by a PUF domain”.

The target of one test is PUM1 PUF domain R8-RHK (Homo sapiens, UniProt Q14671 828-1176, N1122R;Y1123H;Q1126K). Briefly: yeast three-hybrid, YBZ-1, SC-Leu-His + 0.5 mM 3-AT, 4 days. The following applies: tags: N-Gal4 AD-HA kept; label: inside an RPR1-promoter hybrid RNA with tandem MS2 sites; ssRNA. The method in brief:
(§1)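 A centromeric plasmid in strain YBZ-1 co-expressed Pumilio-1 PUF domain libraries, randomized at the three base-contacting residues of each repeat, with matching RNA elements; the strain carries a LexA–MS2 coat fusion and a HIS3 reporter. After four days on SC-Leu (input) or SC-Leu-His + 0.5 mM 3-AT (selection), the repeat regions were PCR-amplified and Illumina-sequenced. The interaction score is the log change in variant frequency from input to selection, using log2 and a pseudocount of 1 where absent.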
With “GGCUAGAACUAGUGGAUCCCCCGGCGCCCGGCGGCUCGAGCCCGGGUAAGUGUAAAUAGUCUGCAUGCCGCCGGGCGCCAUGCCUGCAGGUCGACUCUAGAAAACAUG”, the binding signal is 2.95 log2 enrichment (interaction score).

For “GGCUAGAACUAGUGGAUCCCCCGGCGCCCGGCGGCUCGAGCCCGGGUAAGGGUAAAUAGUCUGCAUGCCGCCGGGCGCCAUGCCUGCAGGUCGACUCUAGAAAACAUG”, the binding signal is 3.54 log2 enrichment (interaction score).

For “GGCUAGAACUAGUGGAUCCCCCGGCGCCCGGCGGCUCGAGCCCGGGUAAGCGUAAAUAGUCUGCAUGCCGCCGGGCGCCAUGCCUGCAGGUCGACUCUAGAAAACAUG”, the binding signal was 3.29 log2 enrichment (interaction score).

In a further test the target is PUM1 PUF domain R5-TRS (Homo sapiens, UniProt Q14671 828-1176, C1007T;Q1011S). The test is described as above. The following applies: tags: N-Gal4 AD-HA kept; label: inside an RPR1-promoter hybrid RNA with tandem MS2 sites; ssRNA. The method in brief:
as §1
For “GGCUAGAACUAGUGGAUCCCCCGGCGCCCGGCGGCUCGAGCCCGGGUAAGUGUAAAUAGUCUGCAUGCCGCCGGGCGCCAUGCCUGCAGGUCGACUCUAGAAAACAUG”, the binding signal was 2.85 log2 enrichment (interaction score).

“GGCUAGAACUAGUGGAUCCCCCGGCGCCCGGCGGCUCGAGCCCGGGUAAGUGUGAAUAGUCUGCAUGCCGCCGGGCGCCAUGCCUGCAGGUCGACUCUAGAAAACAUG”: the binding signal is 2.97 log2 enrichment (interaction score).

Regarding “GGCUAGAACUAGUGGAUCCCCCGGCGCCCGGCGGCUCGAGCCCGGGUAAGUGUUAAUAGUCUGCAUGCCGCCGGGCGCCAUGCCUGCAGGUCGACUCUAGAAAACAUG”, the binding signal is 3.03 log2 enrichment (interaction score).
